Test [1] deals with HEK293T. Put plainly: qHTS assay to identify novel small-molecules to repurpose for Merkel cell carcinoma treatment (AID 1296009). Note: nearly all actives have a fitted effect of over 60% in size. To be noted: MCC and control cell lines, CellTiter-Glo viability, 72 h; at 44.8 µM (top of the series) unless noted. An outline of the steps: (§1)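 72 hr, 37 degree celsius; NPC 8-pt / MIPE 11-pt dose response; compound pinned in DMSO; CellTiter-Glo, 10 min RT, luminescence; normalized to no-cell and DMSO controls.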
A general note: Quantitative high-throughput screening tests each substance at several concentrations.

A further test has as its system MCC-13. Described as above. To be noted: MCC and control cell lines, CellTiter-Glo viability, 72 h; series mostly up to 46 µM. An outline of the steps: as §1
On the technique in general: Cellular ATP, detected with luciferase, serves as a proxy for viable cell number.

Another test deals with MCC-26. The test is described as above. The note with it: MCC and control cell lines, CellTiter-Glo viability, 72 h; series mostly up to 46 µM. An outline of the steps: as §1
A further test relates to MKL-2. The description is as above. The note with it: MCC and control cell lines, CellTiter-Glo viability, 72 h; series mostly up to 46 µM. An outline of the steps: as §1
The subject of the next test is NIH3T3. The description is as above. The note with it: MCC and control cell lines, CellTiter-Glo viability, 72 h; series mostly up to 44.8 µM. An outline of the steps: as §1
A further test has as its system MKL-1. Described as above. The note with it: MCC and control cell lines, CellTiter-Glo viability, 72 h; series mostly up to 46 µM. An outline of the steps: as §1
For the next test, the system named is UISO. The test is described as above. To be noted: MCC and control cell lines, CellTiter-Glo viability, 72 h; series mostly up to 46 µM. An outline of the steps: as §1
A further test relates to WaGa. The description is as above. The note with it: MCC and control cell lines, CellTiter-Glo viability, 72 h; series mostly up to 46 µM. An outline of the steps:
as §1

Another test has as its system C33A. Put plainly: Primary qHTS to identify gynecologic anti-cancer compounds using libraries of approved drugs and bioactive compounds (AID 1345084). Note: nearly all actives have a fitted effect of over 55% in size. The note with it: Gynecologic cancer cell panel viability, ATPlite luminescence, 48 h; series mostly up to 57.5 µM. In outline: (§2)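 Measured: luminescence after ATPlite addition (15 min, RT). Exposure: 48 h, 37 C, 5% CO2.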

The next test deals with CASKI. Described as above. The note with it: Gynecologic cancer cell panel viability, ATPlite luminescence, 48 h; series mostly up to 57.5 µM. In outline: as §2
The test system of a further test is Es-2. The description is as above. The note with it: Gynecologic cancer cell panel viability, ATPlite luminescence, 48 h; series mostly up to 57.5 µM. An outline of the steps: as §2
The next test has as its system HeLa. The description is as above. The note with it: Gynecologic cancer cell panel viability, ATPlite luminescence, 48 h; series mostly up to 57.5 µM. In outline: as §2
Test [2] has as its system Hek293T. The test is described as above. To be noted: Gynecologic cancer cell panel viability, ATPlite luminescence, 48 h, control line for the selectivity index; series mostly up to 57.5 µM. An outline of the steps: as §2
The test system of a further test is JEG-3. The test is described as above. To be noted: Gynecologic cancer cell panel viability, ATPlite luminescence, 48 h; series mostly up to 57.5 µM. In outline:
as §2

The test system of a further test is OV90. Described as above. The note with it: Gynecologic cancer cell panel viability, ATPlite luminescence, 48 h; series mostly up to 57.5 µM. In outline:
as §2

In a further test the test system is SKOV3. The description is as above. To be noted: Gynecologic cancer cell panel viability, ATPlite luminescence, 48 h; series mostly up to 57.5 µM. An outline of the steps: as §2
The subject of another test is Tov-21-G. The test is described as above. The note with it: Gynecologic cancer cell panel viability, ATPlite luminescence, 48 h; series mostly up to 57.5 µM. In outline:
as §2

The test system of a further test is Tov112D. The description is as above. To be noted: Gynecologic cancer cell panel viability, ATPlite luminescence, 48 h; series mostly up to 57.5 µM. An outline of the steps:
as §2

The next test has as its system PA-1. Described as above. The note with it: Gynecologic cancer cell panel viability, ATPlite luminescence, 48 h; series mostly up to 57.5 µM. In outline:
as §2

The next test has as its system CAOV3. The test is described as above. To be noted: Gynecologic cancer cell panel viability, ATPlite luminescence, 48 h; series mostly up to 57.5 µM. In outline:
as §2

The structures appear in SMILES notation. Results filed as inconclusive are left out. Active and inactive are the calls of the source. Calls come from the whole dose curve; as a rule, active = well fitted curve in the direction sought with a large enough effect; inconclusive = small, poorly fitted or top-dose-only effect, or another doubt; inactive = no such curve, though single readings can be large; an effect the other way counts as inactive or inconclusive.
Potency is the fitted concentration of half-maximal effect.

In the case of `C[C@@H]1[C@H](C)CC[C@]2(C(=O)O)CC[C@]3(C)C(=CC[C@@H]4[C@@]5(C)CC[C@H](O)C(C)(C)[C@H]5CC[C@]43C)[C@@H]12`, the outcome with HEK293T [1] is “inactive [at 92 µM]”. Besides, the Potency entry in the test with MCC-13, in the test with MCC-26, in the test with MKL-2 and in the test with NIH3T3 was “inactive” in each case.
For the compound `Cc1ccccc1C(C(=O)NC1CCCCC1)N(C(=O)CNc1ccc(C#N)cc1)c1cccc(F)c1` (stereo not given), the call in the test on HEK293T [1] was inactive. Besides, the Potency result with MCC-13, in the test on MCC-26, in the test on MKL-1, in the test with MKL-2, in the test with UISO and in the test on WaGa was “inactive” throughout. In addition, the Potency result in the test on C33A, in the test on CASKI, with Es-2, in the test with HeLa, in the test with Hek293T [2] and in the test with JEG-3 was “inactive” in each case. For the same compound, the Potency result with OV90, with SKOV3, in the test on Tov-21-G and in the test on Tov112D was “inactive” throughout.
Turning to `C[C@H](CCC(=O)O)[C@H]1CC[C@H]2[C@H]3[C@@H](CC[C@]12C)[C@@]1(C)CC[C@@H](O)C[C@H]1C[C@@H]3O`, the call in the test with HEK293T [1] was inactive. Further, the Potency result in the test on MCC-13, in the test with MCC-26, in the test with MKL-1, with MKL-2 and in the test on UISO was “inactive” in each case.
With `CCNC(=O)[C@H]1O[C@@H](n2cnc3c(N)nc(NCCc4ccc(CCC(=O)O)cc4)nc32)[C@H](O)[C@H]1O`, in the test on HEK293T [1], the outcome was inactive. Moreover, the Potency entry with MCC-13, in the test on MCC-26, in the test with MKL-1, with MKL-2, in the test with NIH3T3 and with UISO was “inactive” each time. Also, in the test on WaGa, the Potency entry is “inactive”.
On to `CC(C)(OCc1nn(Cc2ccccc2)c2ccccc12)C(=O)O`, for which the outcome with HEK293T [1] was inactive. Further, the Potency entry in the test with MCC-13, in the test with MCC-26, with MKL-1, in the test with MKL-2, with UISO and with WaGa was “inactive” in each case. Further, the Potency result with C33A, in the test on CASKI, in the test on Es-2, with HeLa, in the test on Hek293T [2] and in the test on JEG-3 was “inactive” each time. Moreover, the Potency entry with OV90, in the test on PA-1, in the test on Tov-21-G and with Tov112D was “inactive” each time.
For the compound `CC(C)(CO)[C@@H](O)C(=O)NCCC(=O)O`, the compound was classed as inactive in the test with HEK293T [1]. The Potency result with MCC-13, with MCC-26, in the test on MKL-1, with MKL-2, in the test on UISO and in the test on WaGa was “inactive” each time.
Take `CN1CCC(COc2cnc(-c3cccc(Cn4nc(-c5cccc(C#N)c5)ccc4=O)c3)nc2)CC1`: the compound was classed as inactive in the test on HEK293T [1]. Further, the Potency result in the test on MCC-13, in the test on MCC-26, with UISO, in the test with WaGa, in the test with C33A and in the test on CASKI was “inactive” in each case. The Potency entry with Es-2, with HeLa, with Hek293T [2], in the test on OV90, in the test on PA-1 and in the test on SKOV3 was “inactive” throughout. The Potency result in the test on Tov-21-G and with Tov112D was “inactive” each time.
As for `Cc1cnc(Nc2cccc(CN3CCOCC3)c2)nc1Nc1cccc(S(=O)(=O)NC(C)(C)C)c1`, in the test on HEK293T [1], the call was inactive. For the same compound, the Potency result in the test with MCC-13, in the test on MCC-26, in the test with MKL-1, with MKL-2, in the test with UISO and in the test on WaGa was “inactive” each time. The Potency entry with C33A, with Es-2, in the test with Hek293T [2], in the test with JEG-3 and with OV90 was “inactive” throughout. In the test on SKOV3, the Potency was 0.794 µM (active).
Turning to `COc1nccc(-c2c(-c3ccc(F)cc3)ncn2C2CCC(O)CC2)n1` (stereo not given), the outcome with HEK293T [1] was inactive. In addition, the Potency result in the test with MCC-13, with MCC-26, with MKL-1, in the test with MKL-2, in the test with UISO and in the test on C33A was “inactive” in each case. The Potency entry in the test with CAOV3, with CASKI, with Es-2, with HeLa, in the test with Hek293T [2] and with JEG-3 was “inactive” in each case. The Potency entry with PA-1, in the test on SKOV3, with Tov-21-G and in the test on Tov112D was “inactive” each time.
On to `COc1cc2ncnc(Nc3cc(Br)c(O)c(Br)c3)c2cc1OC`, for which the call with HEK293T [1] was inactive. Moreover, the Potency entry in the test with MCC-13, with MCC-26, in the test on MKL-1, in the test with NIH3T3, in the test on WaGa and in the test with C33A was “inactive” each time. Besides, the Potency result in the test with CASKI, in the test with Es-2, in the test with HeLa, with Hek293T [2], in the test with JEG-3 and in the test with OV90 was “inactive” each time. Besides, the Potency entry in the test with PA-1, in the test with Tov-21-G and with Tov112D was “inactive” in each case.
For the compound `CNC(=O)c1c(-c2ccc(F)cc2)oc2cc(N(CCO)S(C)(=O)=O)c(C3CC3)cc12`, the compound was called inactive in the test with HEK293T [1]. Moreover, the Potency result in the test on C33A, with CASKI, in the test with Es-2, in the test with HeLa, in the test with Hek293T [2] and in the test on JEG-3 was “inactive” each time. In addition, the Potency entry in the test with OV90, in the test on PA-1, in the test with SKOV3, in the test on Tov-21-G and in the test on Tov112D was “inactive” throughout.
For `CN(C)c1nc(Cc2ccc(NC(=O)c3ccc(C(F)(F)F)cc3)cc2)nc(N(C)C)c1CC(=O)O`, the call in the test with HEK293T [1] was inactive. Also, the Potency entry in the test with MCC-13, with MCC-26, in the test with MKL-1, with MKL-2, in the test with UISO and in the test on WaGa was “inactive” each time. Further, the Potency entry in the test on C33A, in the test with CAOV3, in the test with CASKI, in the test on Es-2, with HeLa and in the test with Hek293T [2] was “inactive” in each case. In addition, the Potency result in the test with JEG-3, in the test on OV90, in the test on PA-1, with Tov-21-G and with Tov112D was “inactive” throughout.
Take `Cn1cc(-c2ccc3nnc(Sc4ccc5ncccc5c4)n3n2)cn1`: in the test on HEK293T [1], the compound was called inactive. The Potency result in the test with MCC-13, in the test on MKL-1, in the test with MKL-2, in the test on UISO and in the test with WaGa was “inactive” throughout.
`COc1ccc(-c2cc(=O)c3c(O)cc(O[C@@H]4O[C@H](CO[C@@H]5O[C@@H](C)[C@H](O)[C@@H](O)[C@@H]5O)[C@@H](O)[C@H](O)[C@@H]4O)cc3o2)cc1O`: the call with HEK293T [1] was inactive. In addition, the Potency result in the test on MCC-13, in the test with MCC-26, in the test with MKL-1, in the test on MKL-2, in the test with NIH3T3 and with UISO was “inactive” in each case. In addition, in the test with WaGa, the Potency result is “inactive”.
With `Oc1cc(O)cc(C=Cc2ccc(O)c(O)c2)c1`, in the test with HEK293T [1], the result was inactive. For the same compound, the Potency entry in the test with MCC-13 and with MCC-26 was “inactive” throughout. In addition, the Potency with WaGa is 18.7 µM (active).
For the compound `CS(=O)(=O)c1ccc(C2=C(c3ccccc3)C(=O)OC2)cc1`, the compound was called inactive in the test with HEK293T [1]. In addition, the Potency entry with MCC-13, in the test with MCC-26, in the test on MKL-1, with MKL-2, with NIH3T3 and with UISO was “inactive” in each case. Moreover, the Potency entry in the test on WaGa, in the test with C33A, with CASKI, with Es-2, with HeLa and in the test with Hek293T [2] was “inactive” in each case. For the same compound, the Potency entry in the test with JEG-3, in the test with OV90, with PA-1, in the test on Tov-21-G and in the test with Tov112D was “inactive” in each case.
With `CN1C(=O)C(Cc2c[nH]c3ccccc23)NC1=S` (stereo not given), the call in the test on HEK293T [1] was inactive. The Potency entry in the test on MCC-13, in the test on MCC-26, with MKL-1, with MKL-2, in the test on UISO and with WaGa was “inactive” each time. Also, the Potency result with CAOV3, in the test with CASKI, in the test on Es-2, in the test on HeLa, in the test on Hek293T [2] and with JEG-3 was “inactive” in each case. For the same compound, the Potency entry with OV90, in the test on PA-1, with SKOV3, in the test with Tov-21-G and in the test on Tov112D was “inactive” throughout.
